# Bioassay records as filed in PubChem BioAssay.
# The sample as a whole holds a higher share of hits than the screen did.
# RE007 growth inh = qHTS Assay for Inhibitors of the HIV-1 protein Vpr; 0.21% of 360,000 active; Potency, µM (top dose mostly 92.2 µM), for the others: top-dose activity change, negative = less growth, usual class: inhibitors; AID 651644, 2012; S. pombe RE007 Vpr strain, BacTiter-Glo ATP luminescence, 24 h; active means well fitted falling curve with a large enough effect; inconclusive means small, poorly fitted or top-dose-only effect; inactive means no such curve, though single readings can be large or run the other way; further: potency means the concentration at half of the fitted maximal effect; on the % scale 0 is the no-effect control and ±100 the full control effect; nearly all actives have a fitted effect of over 50% in size
#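 Fission yeast strain RE007, carrying one chromosomally integrated HIV-1 vpr copy, was seeded at OD 0.01 in PMG+AL medium with 23 nL pinned compound. After 24 h at 30 °C and 99% humidity, viability was read by BacTiter-Glo luminescence.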
# Giardia FBPA inh = qHTS Assay for Inhibitors of Fructose-1,6-bisphosphate Aldolase from Giardia Lamblia | 0.71% of 290,000 active | AID 2451, 2010 | A8B2U2 | purified Giardia FBPA | Potency, µM (series often up to 59.6 µM), for inactives: at the highest dose activity, negative = inhibition, hits mostly inhibitors; further: potency means the concentration at half of the fitted maximal effect; on the % scale 0 is the no-effect control and ±100 the full control effect; nearly all actives have a fitted effect of over 55% in size
#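 40 nM FBPA preincubated 10 min at RT with compound (up to 57.5 uM final), then substrate plus GAPDH/TPI/NAD/arsenate coupling and diaphorase/resazurin added. Fluorescence read after 20 min at RT, 525/598 nm.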
# Shiga inhibitor = A qHTS for Small Molecule Inhibitors of Shiga Toxin; Vero cells, Shiga toxin protein synthesis inhibition reporter; inhibition, % at 38.7 µM; 9.2% of 290,000 active; in the data active means inhibition mostly above about 28%, no sharp cut-off; inactive means mostly below about 43%; further: 0% is about no effect
# TbPYK inhibitor = qHTS of Trypanosoma Brucei Inhibitors; TbPYK enzyme, Kinase-Glo Plus ATP luminescence, 45 min; pyruvate kinase (Trypanosoma brucei), Q57TT1; Potency, µM (series often up to 76.8 µM), for the others: at the top dose activity, negative = inhibition, hits mostly inhibitors; AID 624173, 2012; 0.12% of 410,000 active; further: potency means the concentration at half of the fitted maximal effect; on the % scale 0 is the no-effect control and ±100 the full control effect; nearly all actives have a fitted effect of over 50% in size
#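 Readout: single end-point luminescence (Kinase-Glo Plus, 10 min). Reaction conditions were TbPYK/substrate plus 130 uM ADP, 45 min at RT, pH 7.2 TEA buffer. No-enzyme wells served as controls, and data were normalized before concentration-response fitting.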
# CHX counter = Cycloheximide Counterscreen for Small Molecule Inhibitors of Shiga Toxin | 12% of 300,000 active | max response, % | cell reporter, cycloheximide protein synthesis inhibition counterscreen; in the data active means max response mostly above about 13%, no sharp cut-off; inactive means mostly below about 14%; further: read at 38.3 µM for the half of the compounds with a filed dose; 0% is about no effect
# LmPK inhibitor = qHTS Assay for Inhibitors of Leishmania Mexicana Pyruvate Kinase (LmPK); Q27686; purified LmPK, Kinase-Glo ATP luminescence, 1 h; 0.37% of 290,000 active; Potency, µM (highest dose often 57.5 µM), without a hit: at the top dose activity change, negative = inhibition, usual class: inhibitors; further: potency means the concentration at half of the fitted maximal effect; on the % scale 0 is the no-effect control and ±100 the full control effect
# Target sequence (Q27686 whole entry, looked up): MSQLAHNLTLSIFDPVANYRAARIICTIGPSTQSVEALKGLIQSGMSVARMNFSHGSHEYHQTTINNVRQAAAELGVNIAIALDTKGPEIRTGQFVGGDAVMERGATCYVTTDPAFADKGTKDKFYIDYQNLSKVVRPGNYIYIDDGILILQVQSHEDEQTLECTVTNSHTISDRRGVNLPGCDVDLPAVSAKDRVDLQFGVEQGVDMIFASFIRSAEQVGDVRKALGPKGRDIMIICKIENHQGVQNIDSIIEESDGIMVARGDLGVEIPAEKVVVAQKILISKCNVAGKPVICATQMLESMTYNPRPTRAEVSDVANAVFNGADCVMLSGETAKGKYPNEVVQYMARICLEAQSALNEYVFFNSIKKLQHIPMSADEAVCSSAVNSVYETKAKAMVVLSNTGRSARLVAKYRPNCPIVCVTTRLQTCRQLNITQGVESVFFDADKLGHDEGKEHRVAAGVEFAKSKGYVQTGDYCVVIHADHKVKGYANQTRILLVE
#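 In 50 mM imidazole pH 7.2 with 7 mM MgCl2, LmPK (0.1 nM) turned over PEP (0.5 mM) and ADP (0.1 mM) for 1 h at room temperature. Luciferase read-out of ATP.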
# * hit, by the source's call; ? = inconclusive; nt = not tested or not shown; [ ] = another dose, or the depositor's remark. Unless noted, the call rests on the fitted dose curve; in most records, active means well fitted curve in the direction sought with a large enough effect; inconclusive means small, poorly fitted or top-dose-only effect, or another doubt; inactive means no such curve, though single readings can be large; an effect the other way counts as inactive or inconclusive.
SMILES,RE007 growth inh,Giardia FBPA inh,Shiga inhibitor,TbPYK inhibitor,CHX counter,LmPK inhibitor
CN1CCc2c(sc3c2C(=O)NC(c2ccc(OC(=O)c4ccccc4)cc2)N3)C1 (configuration not stated),nt,nt,nt,2%,nt,nt
CS(=O)(=O)N1N=C(c2ccccc2)CC1c1cccs1 (configuration not stated),-12%,1%,15,-4%,1,0%
S=c1[nH]nc(-c2cc(-c3ccco3)[nH]n2)n1-c1cccc2ccccc12,-5%,-29%,13,?,-2,7.9µM*
COc1cc(OC)cc(-c2nc3nc(C)c(CCC(=O)Nc4cc(C)cc(C)c4)c(C)n3n2)c1,nt,nt,nt,-5%,nt,nt
Cc1nc2ccccc2c(=O)n1-c1ccc(F)cc1,4%,10%,-2,10%,-1,4%
Cc1cc(=O)[nH]c(SCC(=O)Nc2nc(-c3ccccc3)c(-c3ccccc3)o2)n1,-3%,-1%,15,-3%,16*,12%
CCOC(=O)CSc1nc2ccccc2c(=O)n1CCc1ccc(OC)c(OC)c1,nt,nt,nt,4%,nt,nt
O=C(C[n+]1cc(-c2ccc(F)cc2)n2c1CCC2)N1c2ccccc2Sc2ccccc21,-4%,1%,54*,-10%,44*,-4%
O=c1ccccn1CCOc1ccc(Cl)cc1,15%,2%,35*,1%,33*,-6%
O=[N+]([O-])c1cccc(/C=C2\CCC(/C=N/Nc3ccc4ccccc4n3)=C2N2CCOCC2)c1,-14%,7%,-3,7%,17*,1%
CCn1c(O)c(/C=N/NC(=O)c2ccncc2)c(=O)[nH]c1=S,-5%,18%,-3,-10%,7,1%
CC(C)(C)OC(=O)N1CCC(c2c(C(=O)NCCN3CCC(Cc4ccccc4)CC3)cnn2-c2cccc(Cl)c2)CC1,nt,nt,nt,2%,nt,nt
CC(=O)Nc1ccc2oc(-c3ccccc3Br)nc2c1,11%,-1%,93*,-3%,71*,6%
Cc1ccc(-c2cc(C(=O)Nc3c(C#N)cnn3C)no2)cc1,-13%,3%,56*,1%,14*,-7%
COc1ccc(OC)c(Nc2nc3ccccc3nc2-n2nc(C)cc2C)c1,nt,nt,nt,-3%,nt,nt
O=C(CSc1nc(C2CC2)nc2sc3c(c12)CCCC3)NCc1ccco1,-2%,-3%,10,4%,7,-7%
Cc1ccc(OCc2ccc(-c3ccccc3)cc2)c([N+](=O)[O-])n1,4%,-1%,29,-3%,25*,4%
Cc1cccc(Cn2nnc3c(=O)[nH]c(C4CCN(C(=O)c5ccc(F)cc5)CC4)nc32)c1,nt,nt,nt,-7%,nt,nt
Cc1cc(N/N=C/c2ccc(O)cc2)nc(NS(=O)(=O)c2ccccc2)n1,2%,1%,-7,5%,-1,18%
O=C(COC(=O)c1cccnc1Cl)Nc1ccc2c(c1)OCO2,-7%,-10%,97*,2%,32*,-14%
CC(NS(=O)(=O)c1cccc(Cl)c1)C(=O)Nc1ccc(-c2nc3ccccc3s2)cc1 (configuration not stated),6%,2%,44,-10%,38*,9%
CCc1ccccc1Nc1cc(C(=O)NC2CCC(C)CC2)c2ccccc2n1 (configuration not stated),nt,nt,nt,2%,nt,nt
CCS(=O)(=O)N1CCC(C(=O)NCCC(C)C)CC1,nt,nt,nt,0%,nt,nt
CCC(Sc1nc(-c2ccccc2F)nc2c1Cc1c(CO)cnc(C)c1O2)C(=O)Nc1cc(C)ccc1C (configuration not stated),nt,nt,nt,-1%,nt,nt
Cc1ccc(S(=O)(=O)NCC(=O)N(CC(=O)NCC2CCCO2)Cc2ccccc2)cc1 (configuration not stated),-15%,3%,41,-3%,-2,6%
SMILES,RE007 growth inh,Giardia FBPA inh,Shiga inhibitor,TbPYK inhibitor,CHX counter,LmPK inhibitor
O=C(CCCCCNC(=O)c1ccccc1)N/N=C/c1ccc(O)cc1O,-8%,-24%,-16,4%,-9,-1%
Cc1cccc(N(C)c2nc3ccc(C(=O)c4ccccc4)cc3n3c(C)nnc23)c1,nt,nt,nt,-13%[15.4 µM],nt,nt
Cc1ccc(Nc2nc(N)nc(CSc3nc4ccccc4s3)n2)cc1,6%,-10%,37*,-3%,37*,1%
CCNC(=S)N/N=C/c1ccc(OCC(=O)Nc2ccc(OC)cc2)c(OC)c1,-4%,-2%,-8,5%,-1,0%
O=C(/C=C/c1ccco1)NC(=S)Nc1ccccc1O,-1%,-25%,92*,-1%,19*,0%
Cc1ccc(NC(=O)c2ccc3c(c2)OCCO3)cc1S(=O)(=O)Nc1cccc(Cl)c1,8%,-8%,88*,-10%,45*,2%
CN(C)c1ccc(-c2nc(-c3cc4cc(Cl)ccc4oc3=O)cs2)cc1,nt,nt,nt,1%,nt,nt
Cc1ccc(-c2nc3cc(NC(=O)c4cc5ccccc5o4)ccc3o2)cc1,nt,nt,nt,-1%,nt,nt
C/C(=N\Nc1ncc(Cl)cc1Cl)c1ccc(N2CCOCC2)cc1,1%,-24%,85*,1%,38*,6%
O=C1/C(=C/c2ccc(O)cc2)COc2ccccc21,?,6%,45*,?,29*,-9%
CCc1ccc(-n2cnc3cc(C(=O)NCc4ccc(C)cc4)ccc32)cc1,nt,nt,nt,0%,nt,nt
COc1ccc(S(=O)(=O)N2CCN(C(=O)c3ccccn3)CC2)cc1,-5%,nt,nt,0%,nt,nt
C/C(=N/NC(=O)c1ccoc1C)c1cccc(NC(=O)C2CC2)c1,-4%,4%,73*,10%,63*,0%
CN(C)c1ccc(NC(=O)c2ccc(N3CCOCC3)nc2)cc1,-5%,nt,79*,-26%,34*,-9%
CN1C2CCC1CC(OC(=O)c1ccc(Cl)cc1)C2 (configuration not stated),-6%,-3%,-23,-8%,-2,2%
Fc1cc(F)c2nc(N3CCCCC3)sc2c1,?,6%,115*,0%,78*,?
Cc1c(C(=O)N(C)c2ccc(Cl)cc2)cnn1-c1ccccc1,10%,10%,nt,2%,50*,-1%
CSc1nncc(-c2ccc(F)cc2)n1,-11%,6%,24,1%,14*,-9%
COc1ccc(C)cc1NC(=O)CN1c2ccccc2S(=O)(=O)c2ccccc21,nt,nt,nt,2%,nt,nt
O=S(=O)(/N=C(/Nc1ccccn1)c1ccccc1)c1ccc(F)cc1,12%,7%,22*,-2%,12,0%
COC(=O)[C@@H](NC(=O)c1cc(COc2cncc(Cl)c2)on1)c1ccccc1,-19%,nt,34,-5%,40*,-5%
CCN(CC)C1CC(=O)N(c2ccc(Br)cc2)C1=O (configuration not stated),2µM*,-3%,-8,7%,-3,0%
O=C(Nc1nccs1)c1ccc(Br)cc1,-14%,-7%,133*,-1%,27*,-6%
C/C(=N\NC(=O)COc1ccc(C)cc1C(C)C)c1ccc(-n2ccnc2)cc1,-15%,11%,26,-5%,17*,2%
